{"source": "PubChem BioAssay AID1671192", "about": "(National Center for Advancing Translational Sciences (NCATS), 2021)", "note": "Results filed as inconclusive are left out. Unmarked numbers belong to inactive results. Calls follow the shape of the dose curve; as a rule, active = well fitted curve in the direction sought with a large enough effect; inconclusive = small, poorly fitted or top-dose-only effect, or another doubt; inactive = no such curve, though single readings can be large or run the other way.", "data": [{"target": "Polyunsaturated fatty acid lipoxygenase ALOX15 (Homo sapiens) (UniProt P16050)", "sequence (P16050 whole entry, looked up)": "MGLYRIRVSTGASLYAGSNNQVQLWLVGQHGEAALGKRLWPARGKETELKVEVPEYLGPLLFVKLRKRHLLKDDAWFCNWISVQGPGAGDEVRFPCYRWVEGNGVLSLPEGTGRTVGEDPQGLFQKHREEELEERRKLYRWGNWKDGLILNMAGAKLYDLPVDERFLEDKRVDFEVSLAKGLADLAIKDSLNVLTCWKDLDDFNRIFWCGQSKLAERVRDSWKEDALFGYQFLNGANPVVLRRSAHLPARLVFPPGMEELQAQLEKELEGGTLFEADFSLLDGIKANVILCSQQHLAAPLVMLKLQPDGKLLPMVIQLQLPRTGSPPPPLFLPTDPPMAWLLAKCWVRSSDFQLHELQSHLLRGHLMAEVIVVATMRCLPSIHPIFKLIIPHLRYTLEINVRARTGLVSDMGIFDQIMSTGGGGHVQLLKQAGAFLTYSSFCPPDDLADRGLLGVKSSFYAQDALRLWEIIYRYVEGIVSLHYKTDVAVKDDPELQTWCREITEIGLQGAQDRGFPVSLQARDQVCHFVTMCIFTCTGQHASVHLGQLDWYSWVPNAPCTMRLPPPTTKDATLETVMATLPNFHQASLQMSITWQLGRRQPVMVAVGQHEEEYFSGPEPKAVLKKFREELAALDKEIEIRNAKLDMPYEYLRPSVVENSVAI", "assay": "Counterscreen qHTS for inhibitors of human arachidonate 12S-lipoxygenase (ALOX12): ALOX15 Assay; also: 0% is about no effect", "details": "purified ALOX15 enzyme activity; series mostly up to 110 µM; activity change, negative = inhibition: at the top concentration", "procedure,_shortened": "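Xylenol orange–ferric complex formation, read as the 573 nm to 405 nm absorbance ratio, tracks product from 50 uM arachidonic acid turned over for 30 min at RT. Enzyme is 40 nM ALOX15, pH 7.5 HEPES buffer, compound-preincubated 15 min.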", "values": [{"smiles": "CC(=O)NCC(=O)N1Cc2ccccc2CC2(CCCN(CC3CCNC3)C2)C1", "note": "(configuration not stated)", "activity change, negative = inhibition": "-23.6%"}, {"smiles": "Cc1cc(C(=O)N2CCOCC2)c2c(C3CCNCC3)noc2n1", "activity change, negative = inhibition": "-7.21% [at 146 µM]"}, {"smiles": "CC(C)CNC(=O)c1cc(C2CC2)nc2onc(C3CCNCC3)c12", "activity change, negative = inhibition": "-18% [at 146 µM]"}, {"smiles": "CCN1CCC(c2nc3ccc(C)cc3c(=O)[nH]2)CC1", "activity change, negative = inhibition": "-3.63% [at 146 µM]"}, {"smiles": "CCC(=O)N1Cc2ccccc2CC2(CCCN(CC3CCNCC3)C2)C1", "note": "(configuration not stated)", "activity change, negative = inhibition": "-9.04%"}, {"smiles": "COc1cccc(N2C(=O)NC(=NC3CCCC3)C23CCCN([S+](=O)([O-])c2ccccc2)C3)c1", "note": "(configuration not stated)", "activity change, negative = inhibition": "-22.7%"}, {"smiles": "Fc1ccc(CN2CCC3(CC(c4cccc(C(F)(F)F)c4)=NO3)C2)cc1", "note": "(configuration not stated)", "activity change, negative = inhibition": "-0.975%"}, {"smiles": "O=C1NCc2ccccc2CC12CCCN2Cc1ccc(O)cc1O", "note": "(configuration not stated)", "activity change, negative = inhibition": "8.91% [at 146 µM]"}, {"smiles": "CC(C)Cc1ccc(CN2CCC3(Cc4ccccc4CNC3=O)C2)cc1", "note": "(configuration not stated)", "activity change, negative = inhibition": "-25%"}, {"smiles": "NCc1cccc(-c2cc(C(F)(F)F)ccc2Cl)c1", "activity change, negative = inhibition": "-3.31% [at 146 µM]"}, {"smiles": "COc1ccc(-c2cc(C(=O)NC3CCNCC3)c3c(C4CCCN4)noc3n2)cc1", "note": "(configuration not stated)", "activity change, negative = inhibition": "-6.82%"}, {"smiles": "CCc1ccc(CN2CCC3(CC2)Cc2ccccc2CNC3=O)s1", "activity change, negative = inhibition": "-1.04%"}, {"smiles": "FC(F)(F)c1ccc(CN2CCCC3(CC(c4cccc(C(F)(F)F)c4)=NO3)C2)cc1", "note": "(configuration not stated)", "activity change, negative = inhibition": "-20.9%"}, {"smiles": "NCc1ccc(-c2cccc(O)c2)cc1", "activity change, negative = inhibition": "-24.9% [at 146 µM]"}, {"smiles": "COc1ccc(-c2cc(C(=O)NCC3CC3)c3c(C4CCNC4)noc3n2)cc1", "note": "(configuration not stated)", "activity change, negative = inhibition": "-24.2%"}, {"smiles": "O=C(c1ccccc1)N1CCn2c(nn(-c3cccc(Cl)c3)c2=O)C1", "activity change, negative = inhibition": "-14.8% [at 146 µM]"}, {"smiles": "CN1CC(=O)N(C2CCCNCC2)Cc2c1ncnc2N1CCCC(O)C1", "note": "(configuration not stated)", "activity change, negative = inhibition": "-10.6%"}, {"smiles": "CN1CCC(C(=O)N2Cc3ccccc3CC3(CCCN(CC4CCNCC4)C3)C2)CC1", "note": "(configuration not stated)", "activity change, negative = inhibition": "-6.02%"}, {"smiles": "O=C1NCc2ccccc2CC12CCN(Cc1ccccc1Br)C2", "note": "(configuration not stated)", "activity change, negative = inhibition": "-7.1%"}, {"smiles": "O=C(c1ccc(C(F)(F)F)cc1)N1CCC2(CC1)C(=NC1CCCCC1)NC(=O)N2c1cc(F)cc(F)c1", "activity change, negative = inhibition": "-17%"}, {"smiles": "Cc1cc(C(=O)N2CCC(F)CC2)c2c(C3CCCN3)noc2n1", "note": "(configuration not stated)", "activity change, negative = inhibition": "-5.46% [at 146 µM]"}, {"smiles": "CCCN1CCC2(Cc3ccccc3CN(C(=O)Cc3ccc(O)cc3)C2)C1", "note": "(configuration not stated)", "activity change, negative = inhibition": "-27.1%"}, {"smiles": "Cn1nc(C2CCCNC2)c2c(C(=O)NCC(F)(F)F)cc(C3CC3)nc21", "note": "(configuration not stated)", "activity change, negative = inhibition": "-15.3%"}, {"smiles": "NCCCC(=O)N1CCC2(CC1)CN(C(=O)Cc1ccc(Cl)cc1)CCO2", "activity change, negative = inhibition": "-7.31%"}, {"smiles": "O=C1NCc2ccccc2CC12CCN(Cc1cccc3ccccc13)C2", "note": "(configuration not stated)", "activity change, negative = inhibition": "-22.1%"}, {"smiles": "CCOc1ccc(CN2CCC3(Cc4ccccc4CNC3=O)C2)cc1", "note": "(configuration not stated)", "activity change, negative = inhibition": "-15.1% [at 146 µM]"}, {"smiles": "Cc1cc(Cl)ccc1-c1cccc(C=O)c1", "activity change, negative = inhibition": "8.77% [at 146 µM]"}, {"smiles": "CCCN1CCCC12Cc1ccccc1CN(C(=O)CCCC(=O)O)C2", "note": "(configuration not stated)", "activity change, negative = inhibition": "-13%"}, {"smiles": "CSc1ccc(-c2ccccc2C=O)cc1", "activity change, negative = inhibition": "-21.2% [at 233 µM]"}, {"smiles": "COc1ccc(NCCN2CCCC2)cc1", "activity change, negative = inhibition": "-46.2% [at 233 µM]"}, {"smiles": "CC(C)OCCCNC(=O)c1cc(C2CC2)nc2onc(C3CCCN3)c12", "note": "(configuration not stated)", "activity change, negative = inhibition": "-5.04%"}, {"smiles": "CN1CC(=O)N(C2CCCNC2)Cc2c(NC3CCCCC3O)ncnc21", "note": "(configuration not stated)", "activity change, negative = inhibition": "-26%"}, {"smiles": "O=C1c2ccccc2CN1C1CCN(Cc2ccc(C(F)(F)F)cc2)CC1", "activity change, negative = inhibition": "-7.82%"}, {"smiles": "CC(C)C(=O)N1CCCC2(Cc3ccccc3CN2[S+](=O)([O-])c2ccccc2)C1", "note": "(configuration not stated)", "activity change, negative = inhibition": "-13.4%"}, {"smiles": "COc1ccc(-c2nc(C3CC3)nc3c2CN(C(=O)c2ccccc2F)CC3)cc1", "activity change, negative = inhibition": "-9.97%"}, {"smiles": "C[S+](=O)([O-])N1CC2(Cc3ccccc3NC2=O)C1", "activity change, negative = inhibition": "0.0174% [at 146 µM]"}, {"smiles": "CCCN1CCC2(CC1)Cc1ccccc1CN(C(=O)C(C)C)C2", "activity change, negative = inhibition": "-2.08% [at 146 µM]"}]}]}
